Laboratory results from PubChem BioAssay AID602340 (Broad Institute, 2012).
The whole screen tested about 330,000 compounds, of which about 2,600 (0.79%) were called active. Many of the other results were omitted from the sample, so actives are more common in it than they were. Unmarked numbers belong to inactive results.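 How the source made its calls: active means mean ATP rescue above about 67%, or every replicate alone reaching that limit (limit read from the data, passing the limit was not always enough); inconclusive means no clear call, values can overlap the other calls; inactive means mean under the limit and some replicate under it.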

assay: suppressors of statin myotoxicity in C2C12 myotubes, primary screen, cell-based, single point, plate reader (AID 602340); conditions: C2C12 myotubes + simvastatin, ATP luminescence, 48 h; at 7.49 µM; stronger effect = higher value;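 further: myotubes were challenged with 10 µM simvastatin during compound exposure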

| Compound | rescue of ATP level |
| --- | --- |
| COc1cccc(-c2ccc3n(c2=O)C[C@H]2[C@H](CO)[C@@H](C(=O)O)[C@@H]3N2C(=O)c2cnccn2)c1 | 13.9% |
| CCn1cc(CN2CCCC(C(=O)c3cccc(C(F)(F)F)c3)C2)cn1 (stereo not given) | -1.69% |
| COc1cccc(C(c2nnnn2-c2ccc3c(c2)OCCO3)N2CCC3(CC2)C(=O)NCN3c2ccccc2)c1OC (stereo not given) | -28% |
| Cc1cc(OCc2cc(C(=O)O)oc2C)c2c3c(c(=O)oc2c1)CCCC3 | 23.5% |
| CCN1CCN(C(=O)Cc2coc3cc(C)cc(C)c23)CC1 | 104% (active) |
| O=C(O)[C@H]1[C@H](CO)[C@H]2Cn3c(ccc(-c4ccccc4)c3=O)[C@@H]1N2S(=O)(=O)c1ccccc1F | 21.2% |
| COc1ccc(C(=O)C2CN(C)CC2C(=O)c2ccc(OC)cc2)cc1 (stereo not given) | 152% (active) |
| COc1ccccc1CN1CCN(C(=O)Cc2ccccc2)CC1 | -9.85% |
| COc1ccc(C(=O)CC2C(=O)N(C)C(=O)N(C)C2=O)cc1 | -12% |
| Cc1ccc(C2CN(C)CC2C(=O)c2ccc(F)cc2)cc1 (stereo not given) | -5.74% |
